Structures are written as SMILES. Results filed as inconclusive are left out. Calls of active or inactive are those of the source. Unless noted, how the calls were made is not given here.

The values below come from PubChem BioAssay (NCATS).

Test [1] in a line: qHTS assay for small molecule agonists of the antioxidant response element (ARE) signaling pathway measured by Nrf2-dependant transcriptional activity - cell viability counter screen (AID 720653; active means well fitted curve in the direction sought with a large enough effect in the repeat runs; an effect the other way counts as inactive or inconclusive; further: on the % scale 0 is the no-effect control and ±100 the full control effect). To be noted: ARE-bla HepG2 viability, CellTiter-Glo ATP luminescence, 16 h; max response: stronger effect = lower value. In outline:
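ARE-bla HepG2 cells (2,000/well) rested 5 hrs at 37C/5% CO2, then exposed to compounds in DMSO for 16 hrs. Viability was read in the same wells as intracellular ATP by luminescence, 30 min at room temperature after reagent addition.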
(Quantitative high-throughput screening tests each substance at several concentrations.)

Test [2] deals with T1, Hexokinase-4 (Homo sapiens) + Glucokinase regulatory protein (Homo sapiens) (UniProt P35557+Q14397). Briefly: qHTS assay for inhibitors of recombinant human GCK-GKRP interaction: Diaphorase-coupled assay (AID 743205; active means well fitted curve in the direction sought with a large enough effect; an effect the other way counts as inactive or inconclusive). In outline:
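Compounds pre-incubated 20 min with substrate, then 10 nM GST-GCK with 10 nM FLAG-GKRP added. GCK activity coupled via G6PDH and diaphorase to resorufin (5 mM glucose, 0.4 mM ATP, 0.15 mM NADP+, pH 7.6), read kinetically over 30 minutes at Ex 525/Em 590 nm.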

The target of test [3] is T1, Hexokinase-4 (Homo sapiens) + Glucokinase regulatory protein (Homo sapiens). Briefly: qHTS assay for inhibitors of recombinant human GCK-GKRP interaction: ADP-Glo assay (AID 743206; active means well fitted curve in the direction sought with a large enough effect; an effect the other way counts as inactive or inconclusive;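 further: plate controls were DMSO plus enzyme for no effect and no enzyme for full effect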). In outline:
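Pin-transferred compounds meet a 15 nM GST-GCK/15 nM FLAG-GKRP/2 uM S6P mix (dispense concentrations). ATP is then added to 0.4 mM final with 5 mM glucose, and the reaction runs 60 min at room temperature. ADP is quantified luminescently.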

Test [4] has the same target. Briefly: qHTS assay for inhibitors of recombinant human GCK-GKRP interaction: HTRF assay (AID 743207; active means well fitted curve in the direction sought with a large enough effect; an effect the other way counts as inactive or inconclusive;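 further: 0% = DMSO with GCK present and -100% = DMSO wells lacking GCK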). In outline:
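HTRF binding of 5 nM GST-GCK and 5 nM FLAG-GKRP with 2 uM S6P in pH 7.1 Hepes buffer (MgCl2, KCl, DTT, Tween 20, BSA). Anti-FLAG XL665 and anti-GST donor added, 60 min at room temperature; 665/615 nm read, normalized to with- and without-GCK controls.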

Test [5] in a line: qHTS assay for cell viability of HEK293 cells (AID 743288; active means well fitted curve in the direction sought with a large enough effect; an effect the other way counts as inactive or inconclusive; further: on the % scale 0 is the no-effect control and ±100 the full control effect; nearly all actives have a fitted effect of over 50% in size). The conditions noted are these: ATP luminescence (CellTiter-Glo), 18 h; max response: stronger effect = lower value. Put shortly: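 Steps: plate 2,000 parental HEK293 cells per well; incubate ≥5 h, 37 C; add compounds in DMSO; incubate 18 h, 37 C; add CellTiter-Glo; wait 30 min at room temperature; read luminescence.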
Test [6] is described as follows: qHTS assay for cell viability of the p53RE-bla HCT-116 cell line (AID 743292; active means well fitted curve in the direction sought with a large enough effect; an effect the other way counts as inactive or inconclusive; further: on the % scale 0 is the no-effect control and ±100 the full control effect; nearly all actives have a fitted effect of over 55% in size). In outline:
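ATP-based luminescent viability (CellTiter-Glo, 30 min RT) after 16 h compound treatment at 37 C of p53RE-bla HCT-116 cells, seeded at 4,000 cells/well and rested 5 h before dosing.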

Test [7] is described as follows: High-throughput drug toxicity screening in the BPDCN cell line Gen2.2 (AID 1224824).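 Further: cells exposed to compounds for 48 h before reading.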 To be noted: Gen2.2 BPDCN cells; at 45.8 µM (top of the series) unless noted. Put shortly:
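Gen2.2 cells, 500 per well in phenol red-free RPMI with 10% FBS, exposed to compounds 48 h at 37 C, 5% CO2; viability by CellTiter-Glo luminescence. Percent activity scaled to DMSO (100%) and 9.2 uM bortezomib final (0%).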

A short description of test [8]: High-throughput drug toxicity screening in the BPDCN cell line Cal-1 (AID 1224825). The conditions noted are these: Cal-1 BPDCN cell viability, qHTS; at 45.8 µM (top of the series) unless noted. Put shortly:
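Viability of the BPDCN line Cal-1 is measured as ATP-based luminescence (CellTiter-Glo) following 48 h incubation with compounds. Percent activity uses DMSO-treated wells as 100% and 9.2 uM bortezomib as 0%.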

Test [9] can be described thus: qHTS profiling of the MIPE4 collection as inhibitors of Plasmodium falciparum (3D7) proliferation (AID 743344).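 Further: scaled between DMSO vehicle wells and 0.29 µM artemisinin as full inhibition.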 To be noted: P. falciparum 3D7 in erythrocytes, SYBR Green DNA fluorescence, 72 h; at 28.5 µM (top of the series) unless noted. In outline:
(§1)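 Parasite DNA was quantified by SYBR Green I fluorescence (ex 485, em 535 nm) after overnight lysis in saponin/Triton buffer at room temperature. Cultures at 0.3% parasitemia and 2.5% hematocrit were first exposed to compound for 72 h at 37 C; signals were normalised to artemisinin (0.29 uM) and vehicle wells.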

Test [10] is described as follows: qHTS profiling of the MIPE4 collection as inhibitors of Plasmodium falciparum (DD2) proliferation (AID 743345). The conditions noted are these: P. falciparum Dd2 in erythrocytes, SYBR Green DNA, 72 h; at 28.5 µM (top of the series) unless noted. Put shortly:
as §1

Test [11] in a line: qHTS profiling of the MIPE4 collection as inhibitors of Plasmodium falciparum (DD2) proliferation (Rep 2) (AID 743346). To be noted: P. falciparum Dd2 in erythrocytes, SYBR Green DNA, 72 h; at 28.5 µM (top of the series) unless noted. In outline: as §1
Test [12] is described as follows: qHTS profiling of the MIPE4 collection as inhibitors of Plasmodium falciparum (HB3) proliferation (AID 743347).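 Further: plate controls were DMSO vehicle wells for no effect and artemisinin wells for full effect.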 The conditions noted are these: P. falciparum HB3 in erythrocytes, SYBR Green DNA, 72 h; at 28.5 µM (top of the series) unless noted. In outline:
as §1

Test [13] can be described thus: qHTS assay for measurement of the activity of small molecule inhibitors on Zika virus induced Caspase-3 activity in human iPSC derived neural progenitor cells (hNPCs) (AID 1224857; active means well fitted curve in the direction sought with a large enough effect; an effect the other way counts as inactive or inconclusive; further: nearly all actives have a fitted effect of over 65% in size; further: potency means the concentration at half of the fitted maximal effect). Put shortly: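 Caspase-3/7 induction by a 6-hour ZIKV infection was quantified with a luminescent Caspase-Glo 3/7 reagent incubated 30 minutes at room temperature. Compounds were preincubated with hNPCs for 1 hour; inhibition was calculated against uninfected and infected control wells.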

Test [14] in a line: qHTS assay for measurement of the activity of small molecule inhibitors on Zika virus induced Caspase-3 activity in human astrocytoma cells (AID 1224859; active means well fitted curve in the direction sought with a large enough effect; an effect the other way counts as inactive or inconclusive; further: potency means the concentration at half of the fitted maximal effect). Put shortly: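 In SNB-19 cells plated at 250 cells/well and grown 16-20 h, compounds were applied 1 h before ZIKV (2 FFU/cell). Six hours later caspase-3/7 luminescence was recorded.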
Test [15] in a line: qHTS Assay for Identifying Gametocytocidal Compounds (AID 743244; active means well fitted curve in the direction sought with a large enough effect; an effect the other way counts as inactive or inconclusive;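 further: on the % scale 0 is the no-effect control and ±100 the full control effect; actives lower the fluorescent signal which means gametocytes are killed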). To be noted: P. falciparum 3D7 stage III-V gametocytes, alamarBlue, 72 h; max response: stronger effect = lower value. Put shortly: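 Late gametocytes (III–V), P. falciparum 3D7; 72 h drug, then 24 h alamarBlue; resazurin reduction read by fluorescence.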
Test [16] in a line: qHTS profiling for inhibitors of Plasmodium falciparum (HB3) proliferation (AID 743324; active means well fitted curve in the direction sought with a large enough effect; an effect the other way counts as inactive or inconclusive;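 further: 100% = DMSO vehicle wells and 0% = artemisinin-treated control wells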). The conditions noted are these: Plasmodium falciparum HB3 blood-stage proliferation; at 28.7 µM (top of the series). In outline: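 SYBR Green fluorescence (485 ex/535 em) of lysed cultures, incubated overnight at room temperature in the dark, quantifies parasite DNA. Infected erythrocytes at 0.3% parasitemia and 2.5% hematocrit were exposed 72 h; values normalized to DMSO and 0.29 uM artemisinin controls.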

T1 sequence (P35557 whole entry, looked up): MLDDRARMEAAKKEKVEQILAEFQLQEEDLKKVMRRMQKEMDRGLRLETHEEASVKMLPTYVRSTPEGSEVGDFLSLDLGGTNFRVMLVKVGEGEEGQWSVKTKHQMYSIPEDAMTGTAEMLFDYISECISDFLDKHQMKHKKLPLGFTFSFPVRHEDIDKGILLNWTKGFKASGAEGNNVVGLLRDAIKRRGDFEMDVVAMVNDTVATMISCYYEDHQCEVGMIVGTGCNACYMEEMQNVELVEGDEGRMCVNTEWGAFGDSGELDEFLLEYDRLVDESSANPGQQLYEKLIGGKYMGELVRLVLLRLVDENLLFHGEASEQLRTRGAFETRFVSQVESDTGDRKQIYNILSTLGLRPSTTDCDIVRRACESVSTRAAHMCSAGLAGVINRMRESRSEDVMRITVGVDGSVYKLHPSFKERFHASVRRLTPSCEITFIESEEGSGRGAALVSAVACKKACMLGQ
T1 sequence (Q14397 whole entry, looked up): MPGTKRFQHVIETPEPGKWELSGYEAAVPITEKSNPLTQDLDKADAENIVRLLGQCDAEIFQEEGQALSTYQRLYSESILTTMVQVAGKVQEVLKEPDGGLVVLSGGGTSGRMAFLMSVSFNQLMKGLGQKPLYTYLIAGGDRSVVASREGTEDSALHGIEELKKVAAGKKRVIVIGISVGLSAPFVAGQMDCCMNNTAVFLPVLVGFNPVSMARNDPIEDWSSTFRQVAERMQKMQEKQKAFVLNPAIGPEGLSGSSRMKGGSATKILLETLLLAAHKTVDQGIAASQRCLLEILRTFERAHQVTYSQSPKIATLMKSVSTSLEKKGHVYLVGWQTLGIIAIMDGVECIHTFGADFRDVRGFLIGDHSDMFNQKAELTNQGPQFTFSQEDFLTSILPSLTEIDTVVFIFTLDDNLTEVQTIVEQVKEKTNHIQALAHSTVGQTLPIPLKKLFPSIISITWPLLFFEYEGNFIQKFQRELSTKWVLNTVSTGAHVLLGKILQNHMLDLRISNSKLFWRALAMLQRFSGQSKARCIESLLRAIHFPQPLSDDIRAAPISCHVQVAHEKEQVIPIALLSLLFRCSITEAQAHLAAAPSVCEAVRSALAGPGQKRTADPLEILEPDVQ

As for `CC(C)OC(=O)C(C)(C)Oc1ccc(C(=O)c2ccc(Cl)cc2)cc1`, the figures for the max response in test [1] and in [5] were 3.55% (inactive) and -17.2% (inactive), respectively. For the same compound, the result in test [2], in test [3] and in [4] was inactive. Further, the Potency result in test [6] was “inactive”. In addition, the cell viability, % of control (lower = more cytotoxic) in test [7] is 250%. For the same compound, in test [8], the viability (% of control) came to 119%.

`O=C(NCc1ccncc1)C12C[C@H]3C[C@@H](C1)CC(c1ccc(Cl)cc1)(C3)C2` registered a parasite growth, % of DMSO control in test [9] of 20%. Also, the parasite growth remaining, % of DMSO control (lower = more inhibition) in test [10] came out at 93.6%. Also, in [11], the parasite growth, % of control (lower = inhibition) stood at 26%. In [12], the growth, % of control came to 42.3%. In test [8], the viability (% of control) was determined as 11.3%. Further, the Potency entry in test [13] was “inactive”.

In turn, `COc1ccc2cccc(CCNC(C)=O)c2c1` yielded a parasite growth, % of DMSO control in test [9] of 56.4%. For the same compound, the parasite growth remaining, % of DMSO control (lower = more inhibition) in test [10] stood at 101%. Also, the parasite growth, % of control (lower = inhibition) in [11] is 72.6%. The compound further displayed a growth, % of control in [12] of 41%. In addition, in [8], the viability (% of control) stood at 132%. For the same compound, the Potency result in test [13] and in test [14] was “inactive” in each case.

Consider `CC(C(=O)O)c1ccc(-c2ccccc2)c(F)c1` (stereo not drawn), for which the growth, % of control in test [12] is 96%. For the same compound, the viability (% of control) in test [8] was 96.9%. Further, in [13], the Potency was 16.6 µM (active).

In [9], `Cc1ccc(Nc2cc(-c3cccc(N4C(=O)c5ccccc5C4=O)c3)ncn2)cc1NS(C)(=O)=O` had a parasite growth, % of DMSO control of 76.1%. For the same compound, the parasite growth remaining, % of DMSO control (lower = more inhibition) in [10] was 83.3%. In addition, in test [11], the parasite growth, % of control (lower = inhibition) was 76.5%. Moreover, the growth, % of control in [12] amounted to 97.4%. Further, the viability (% of control) in test [8] is 13.1%. In addition, the Potency result in [13] and in test [14] was “inactive” in each case.

Regarding `CS(=O)c1ccc(-c2nc(-c3ccc(F)cc3)c(-c3ccncc3)[nH]2)cc1` (stereo not drawn), the max response in test [15] is 1.2% (inactive). In test [16], this compound showed a remaining proliferation (% of control), lower = more inhibition of 20.3%. For the same compound, in [9], the parasite growth, % of DMSO control stood at 19.5% [at 57.5 µM]. Also, in test [10], the parasite growth remaining, % of DMSO control (lower = more inhibition) came out at 26.4% [at 57.5 µM]. Besides, the growth, % of control in test [12] was 7.77% [at 57.5 µM]. Moreover, the viability (% of control) in test [8] was found to be 14.2% [at 92.2 µM]. Also, the Potency result in test [13] and in test [14] was “inactive” in each case.

As to `COc1ccc2c(Oc3ccc(NC(=O)c4c(C)n(CC(C)(C)O)n(-c5ccccc5)c4=O)cc3F)ccnc2c1`, the parasite growth, % of DMSO control in [9] came to 18.3%. Besides, the parasite growth remaining, % of DMSO control (lower = more inhibition) in test [10] was 60.9%. Moreover, the parasite growth, % of control (lower = inhibition) in test [11] was 48.9%. In [12], this compound returned a growth, % of control of 13.8%. For the same compound, the viability (% of control) in test [8] turned out to be 13.4%. The Potency result in [13] and in test [14] was “inactive” in each case.

Compound `OC[C@H]1O[C@@H](Oc2cc(O)cc(C=Cc3ccc(O)cc3)c2)[C@H](O)[C@@H](O)[C@H]1O` registered a parasite growth, % of DMSO control in test [9] of 82.6%. Besides, in test [10], the parasite growth remaining, % of DMSO control (lower = more inhibition) turned out to be 120%. Further, the parasite growth, % of control (lower = inhibition) in test [11] was 77.5%. Also, the growth, % of control in test [12] was 83.3%. The viability (% of control) in test [8] came to 60.5%. Further, the Potency result in test [13] and in test [14] was “inactive” each time.

In [9], `Cc1cccc(Nc2nc(-c3ccncc3)cs2)c1` had a parasite growth, % of DMSO control of 29.1%. Besides, the parasite growth remaining, % of DMSO control (lower = more inhibition) in test [10] was 71%. In [11], this compound gave a parasite growth, % of control (lower = inhibition) of 42.6%. Besides, the viability (% of control) in test [8] amounted to 82.9%. Besides, the Potency entry in test [13] was “inactive”.

The compound `N#CC1(c2ccc(NC(=O)c3cccnc3NCc3ccncc3)cc2)CCCC1` came in with a parasite growth, % of DMSO control in [9] of 18.4%. In addition, the parasite growth remaining, % of DMSO control (lower = more inhibition) in test [10] is 72.9%. Also, the parasite growth, % of control (lower = inhibition) in test [11] worked out at 65.6%. In test [12], this compound returned a growth, % of control of 23.3%. Moreover, the viability (% of control) in test [8] was determined as 93.1%. Moreover, the Potency in [13] is 16.6 µM (active); in test [14], 18.7 µM (active).

In [9], `Cc1nnc(C(C)C)n1C1C[C@H]2CC[C@@H](C1)N2CC[C@H](NC(=O)C1CCC(F)(F)CC1)c1ccccc1` (stereo partly drawn) showed a parasite growth, % of DMSO control of 69.7%. Besides, in [10], the parasite growth remaining, % of DMSO control (lower = more inhibition) came out at 100%. The compound also registered a parasite growth, % of control (lower = inhibition) in [11] of 55.4%. In test [12], this compound showed a growth, % of control of 92.4%. For the same compound, the viability (% of control) in [8] worked out at 104%. In addition, the Potency result in test [13] and in test [14] was “inactive” each time.

On to `Oc1ccc(C2=Cc3ccc(O)cc3OC2)cc1`, for which the parasite growth, % of DMSO control in test [9] amounted to 19.6%. In addition, in test [10], the parasite growth remaining, % of DMSO control (lower = more inhibition) was determined as 34.7%. Besides, in test [11], the parasite growth, % of control (lower = inhibition) is 27.9%. The compound further returned a growth, % of control in test [12] of 24.6%. Besides, the cell viability, % of control (lower = more cytotoxic) in test [7] came to 16.5%. The viability (% of control) in test [8] was 3.88%.
